The source of these data is the supplement of paper PMC3484114.

Structures are written as SMILES. ± gives the standard deviation.

The assay relates to OVCAR-3-derived ovarian cancer stem-like cells (spheroids). Nature of the assay: cell growth relative to untreated control; higher = more growth (less inhibition). The conditions noted are these: 2.29 µM; 96 h. In outline: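 Viability of stem-like cells from OVCAR-3 spheroids was assessed with TOX8 resazurin fluorescence at ex 560/em 590 nm. The cells had been trypsin-dissociated, seeded at 50,000 cells/mL in stem cell medium in ultra-low attachment 96-well plates and preincubated 24 h, then treated with compounds at 2.29 uM for 96 h at 37°C, 5% CO2, in 4 replicate wells, with fluorescence read after 4 h. Results were converted to percent growth against untreated wells after blank subtraction and Grubbs outlier removal.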
Compound `CC(O)CCC(=O)c1ccoc1` (stereo unspecified) yielded a cell growth of 99 ± 17%. Take `Cn1c(=O)[nH]c2nncnc2c1=O`: the cell growth came out at 92.3 ± 13%.

Turning to `COc1cc(C2c3cc4c(cc3C(O)C3COC(=O)C23)OCO4)cc(OC)c1OC` (stereo unspecified), the cell growth came out at 31 ± 5.3%. Take `[O-][n+]1ccccc1[S-].[O-][n+]1ccccc1[S-].[Zn+2]`: the cell growth worked out at 95.8 ± 7.8%.

For the compound `COc1cccc2c1cc([N+](=O)[O-])c1c(C(=O)O)cc3c(c12)OCO3`, the cell growth was 95.5 ± 14%. `CCC[CH2][Pb]([Cl])([CH2]CCC)[CH2]CCC`: the cell growth turned out to be 5.1 ± 5.5%.

`CO[C@@H]1[C@H](O)C[C@@H](O[C@@H]2C[C@H](Oc3cc4cc5c(c(O)c4c(O)c3C)C(=O)[C@@H](O[C@H]3C[C@@H](O[C@H]4C[C@@H](O[C@H]6C[C@](C)(O)[C@@H](OC(C)=O)[C@H](C)O6)[C@H](O)[C@@H](C)O4)[C@H](O)[C@@H](C)O3)[C@H]([C@H](OC)C(=O)[C@@H](O)[C@@H](C)O)C5)O[C@H](C)[C@@H]2OC(C)=O)O[C@@H]1C` came in with a cell growth of 12.5 ± 3.1%. Regarding `COc1ccc(O)c2c(=O)c3c(OC)cc4c(c3oc12)[C@@H]1C=CO[C@@H]1O4`, the cell growth was determined as 90.1 ± 25%. `C[C@H]1CCC/C=C/[C@@H]2C[C@H](O)C[C@H]2[C@H](O)/C=C/C(=O)O1` showed a cell growth of 15 ± 2.5%. In turn, `COc1ccc(C2C=C(c3ccc4c(c3)OCO4)Oc3c2c(=O)oc2ccccc32)cc1OC` (stereo unspecified) came in with a cell growth of 56.4 ± 40%.

`NC(=O)OCc1c(O)c2c(c(O)c1COC(N)=O)C(=O)C=CC2=O` had a cell growth of 95.9 ± 14%. As for `COc1cc2c(c3oc4cccc(O)c4c(=O)c13)[C@@H]1C=CO[C@@H]1O2`, the cell growth was determined as 112 ± 22%.

The compound `N#CC(NCc1cccc(CNC(C#N)c2ccccc2)c1)c1ccccc1` (stereo unspecified) registered a cell growth of 93.3 ± 30%. Next, `COc1cc([C@H]2c3cc4c(cc3C[C@@H]3COC(=O)[C@H]32)OCO4)cc(OC)c1OC`: 39.5 ± 18%. Next, `C1CN1c1nc(N2CC2)nc(N2CC2)n1`: 129 ± 82%.

The compound `O=C1NC(=S)NC(=O)C1C(=O)Nc1ccccc1` gave a cell growth of 23.7 ± 5.9%. `CC[C@@]1(O)C[C@H](O)c2c(O)c3c(c(O)c2[C@H]1C(=O)OC)C(=O)c1cccc(O)c1C3=O`: the cell growth came out at 49.5 ± 20%. Take `O=C1C=C2C=CC3CC2(O1)C1CCCCN31` (stereo unspecified): the cell growth was 49.8 ± 9.5%. The same measure for `CO[C@H]1Nc2c(ccc(C)c2O)C(=O)N2C=C(/C=C/C(N)=O)C[C@@H]12`: 12.8 ± 2.4%. The same measure for `CCC(=O)OC1CCn2c1nc1c2C(=O)C(C)=C(N2CC2)C1=O` (stereo unspecified): 130 ± 34%. The same measure for `CCC[CH2][Sn]([CH2]CCC)([CH2]CCC)[O]c1cc(Cl)c(Cl)cc1Cl`: 8.8 ± 3.7%; for `COc1cc([C@@H]2c3cc4c(c(O)c3C[C@H]3COC(=O)[C@@H]32)OCO4)cc(OC)c1O`: 20.4 ± 5.8%; for `CC(=O)[O][Sn]([CH2]c1ccccc1)([CH2]c1ccccc1)[CH2]c1ccccc1`: 112 ± 25%. The compound `COC(=O)C1=C(C(=O)OC)SC2(S1)C(C(=O)OC)=C(C(=O)OC)Sc1c2ssc1=O` came in with a cell growth of 60.2 ± 8.6%. As for `C=C(C)C(=O)OC1CCC2(C)C(CCC3C2CCC2(C)C(c4ccc(=O)oc4)CC4OC432)C1` (stereo unspecified), the cell growth came to 92.2 ± 18%. Next, `O=C([CH-]C(=O)C(F)(F)F)c1ccccc1.O=C([CH-]C(=O)C(F)(F)F)c1ccccc1.O=C([CH-]C(=O)C(F)(F)F)c1ccccc1.O=C([CH-]C(=O)C(F)(F)F)c1ccccc1.[Eu+3].c1ccncc1`: 104 ± 18%; `C[N+](C)(C)CC1CCCC1=O` (stereo unspecified): 95.5 ± 20%; `O=C1N[C@@H]2C(=C[C@H](O)[C@@H](O)[C@H]2O)c2cc3c(cc21)OCO3`: 31.7 ± 7.1%. Regarding `C=Cc1cc(OC)c2c(c1)c(=O)oc1c2cc(OC)c2c(O)ccc(C3OC(C)C(O)C(C)(O)C3O)c21` (stereo unspecified), the cell growth amounted to 8.6 ± 6%. `CC(=O)O[C@H]1C(=O)[C@@]2(C)[C@H]([C@H](OC(=O)c3ccccc3)[C@]3(O)C[C@H](O)C(C)=C1C3(C)C)[C@]1(OC(C)=O)CO[C@@H]1C[C@@H]2O` registered a cell growth of 123 ± 26%. In turn, `NCCCNCCSP(=O)(O)O` registered a cell growth of 99.4 ± 12%.
